Results as given in PubChem BioAssay (Tox21).
Records with an inconclusive call do not appear. Activity calls are given as the source filed them. Unless noted, calls follow the shape of the dose curve; as a rule, active = well fitted curve in the direction sought with a large enough effect in the repeat runs; inconclusive = weak or mixed curves; inactive = no such curve, though single readings can be large; an effect the other way counts as inactive or inconclusive.

How the values were obtained:
[1] = qHTS assay to identify small molecule antagonists of the thyroid receptor (TR) signaling pathway (AID 743065); also: series mostly up to about 70 µM; nearly all actives have a fitted effect of over 55% in size
How it was run: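 GH3.TRE-Luc rat pituitary cells carrying two TR response elements driving luciferase were plated for 4 h, given compound plus 1 nM T3 (final), and incubated 23.5 h at 37 C. ONE-Glo luminescence measured reporter inhibition; CellTiter-Fluor fluorescence tracked cytotoxicity.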

[2] = tested on: thyroid hormone receptor (rat, GH3 cells); assay: qHTS assay to identify small molecule agonists of the thyroid receptor (TR) signaling pathway (AID 743066; calls by dose curve)
[3] = target: Estrogen receptor (Homo sapiens) (UniProt P03372); assay: qHTS assay to identify small molecule antagonists of the estrogen receptor alpha (ER-alpha) signaling pathway (AID 743069; active = well fitted curve in the direction sought with a large enough effect in the signal ratio in the repeat runs, not every such curve was filed as active; the % refers to the signal ratio)
How it was run: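 Screening used a UAS-driven beta-lactamase reporter integrated into HEK293 cells expressing ER-alpha, stimulated with 17beta-estradiol alongside test compounds over 18 hr at 37C; signal came from LiveBLAzer B/G FRET fluorescence.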

[4] = qHTS assay to identify small molecule antagonists of the estrogen receptor alpha (ER-alpha) signaling pathway - cell viability counter screen (AID 743074; calls by dose curve; also: nearly all actives have a fitted effect of over 45% in size)
[5] = target: Estrogen receptor (Homo sapiens) (UniProt P03372); assay: qHTS assay to identify small molecule agonists of the estrogen receptor alpha (ER-alpha) signaling pathway (AID 743075; calls by dose curve)
[6] = target: Estrogen receptor (Homo sapiens) (UniProt P03372); assay: qHTS assay to identify small molecule agonists of the estrogen receptor alpha (ER-alpha) signaling pathway using the BG1 cell line (AID 743079); also: nearly all actives have a fitted effect of over 20% in size
[7] = qHTS assay to identify small molecule antagonists of the estrogen receptor alpha (ER-alpha) signaling pathway using the BG1 cell line (AID 743080; calls by dose curve;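 also: BG1 cells stimulated with 17beta-estradiol alongside compound; series mostly up to about 70 µM; nearly all actives have a fitted effect of over 25% in size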)
How it was run: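 BG1-Luc-4E2 cells (endogenous full-length ER-alpha, stable 4×ERE-luciferase) were starved 5 days in phenol-red-free medium with 10% charcoal-stripped FBS, plated 24 h, then given compound plus 17beta-estradiol for 21.5 h at 37 C; ONE-Glo luminescence read after 30 min.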

[8] = qHTS assay to identify small molecule antagonists of the estrogen receptor alpha (ER-alpha) signaling pathway using the BG1 cell line - cell viability counter screen (AID 743081);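 also: compound given together with 17beta-estradiol as the ER stimulus; series mostly up to about 70 µM; nearly all actives have a fitted effect of over 45% in size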
Aromatase (Homo sapiens) = Aromatase (Homo sapiens) (UniProt P11511); assay: qHTS assay to identify aromatase inhibitors (AID 743083); also: series mostly up to about 70 µM; nearly all actives have a fitted effect of over 55% in size
[9] = qHTS assay to identify aromatase inhibitors - cell viability counter screen (AID 743084);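 also: cells stimulated with testosterone during compound exposure; nearly all actives have a fitted effect of over 55% in size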
[10] = qHTS assay to identify small molecule that activate the aryl hydrocarbon receptor (AhR) signaling pathway - cell viability counter screen (AID 743086);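 also: HepG2 liver cells carrying the AhR DRE luciferase reporter; series mostly up to about 70 µM; nearly all actives have a fitted effect of over 45% in size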
How it was run: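 HepG2-AhR-luc (HG2L7.5c1) cells, 4000/well, were preincubated 5 h at 37C, exposed to compound in qHTS format for 24 hr at 37C, then given CellTiter-Fluor for 30 min; viability was read as fluorescence in the reporter wells.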

[11] = target: Peroxisome proliferator-activated receptor gamma (Homo sapiens) (UniProt P37231); assay: qHTS assay to identify small molecule agonists of the peroxisome proliferator-activated receptor gamma (PPARg) signaling pathway (AID 743094; active = well fitted activation curve with a large enough effect in the signal ratio in the repeat runs, not every such curve was filed as active; the % refers to the signal ratio)
How it was run: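 Fluorescence-based beta-lactamase readout in HEK293H PPARg UAS-bla cells after 17 h compound exposure (37C) and 1 h B/G FRET substrate incubation at room temperature.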

[12] = target: Peroxisome proliferator-activated receptor gamma (Homo sapiens) (UniProt P37231); assay: qHTS assay to identify small molecule antagonists of the peroxisome proliferator-activated receptor gamma (PPARg) signaling pathway (AID 743191; calls by dose curve; also: series mostly up to about 63 µM; nearly all actives have a fitted effect of over 30% in size)
How it was run: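 GeneBLAzer PPARg UAS-bla HEK293H cells carrying a UAS-driven beta-lactamase reporter were plated at 3000 cells/well, preincubated 5 h at 37C, then given compound for 17 h at 37C; LiveBLAzer B/G FRET substrate was read after 1 h at room temperature.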

[13] = qHTS assay to identify small molecule antagonists of the peroxisome proliferator-activated receptor gamma (PPARg) signaling pathway - cell viability counter screen (AID 743194); also: nearly all actives have a fitted effect of over 55% in size
How it was run: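 PPARg-UAS-bla HEK293H cells were plated, rested 5 h at 37 C, then treated with compounds plus rosiglitazone (50 nM final) for 17 h at 37 C; viability was then read by CellTiter-Glo luminescence after 30 min at room temperature.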

[14] = qHTS assay for small molecule agonists of the antioxidant response element (ARE) signaling pathway (AID 743202; active = well fitted activation curve with a large enough effect in the signal ratio in the repeat runs, not every such curve was filed as active; the % refers to the signal ratio)
How it was run: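 Steps: seed ARE-bla HepG2 cells (2,000/well); incubate 5 h at 37 C; add compounds by pin tool; incubate 16 h at 37 C; add FRET substrate; read fluorescence after 2 h at RT.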

[15] = qHTS assay for small molecule agonists of the antioxidant response element (ARE) signaling pathway - cell viability counter screen (AID 743203; calls by dose curve; also: nearly all actives have a fitted effect of over 55% in size)
How it was run: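 Parallel cytotoxicity read-out for the ARE-bla screen: HepG2 reporter cells, 16 hrs with compounds, then CellTiter-Glo luminescence.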

[16] = qHTS assay for small molecule activators of the heat shock response signaling pathway - cell viability counter screen (AID 743209); also: nearly all actives have a fitted effect of over 50% in size
How it was run: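 To flag cytotoxic compounds, HSE-bla HeLa cells plated at 1500 cells/well were dosed for 5 h at 37 C, followed by the reporter FRET read and then CellTiter-Glo, with luminescence recorded 30 min after reagent addition.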

[17] = qHTS assay to identify small molecule agonists of the peroxisome proliferator-activated receptor delta (PPARd) signaling pathway - cell viability counter screen (AID 743211); also: nearly all actives have a fitted effect of over 55% in size
How it was run: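 Following 5 h plating at 37 C and 5% CO2, PPARd UAS-bla HEK293H cells took up test compounds for 17 h. Viability was quantified by luminescence 30 min after CellTiter-Glo addition at room temperature.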

[18] = qHTS assay for small molecule activators of the heat shock response signaling pathway (AID 743210; active = well fitted activation curve with a large enough effect in the signal ratio in the repeat runs, with a control signal flat, not every such curve was filed as active; the % refers to the signal ratio;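 also: HeLa cells with beta-lactamase reporter driven by heat shock elements; series mostly up to about 63 µM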)
How it was run: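 Activation of heat shock element-controlled beta-lactamase expression is measured in HeLa cells by LiveBLAzer FRET fluorescence, with compound exposure lasting 5 h at 37 C and substrate loading 2.5 h at room temperature.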

[19] = target: Aryl hydrocarbon receptor (Homo sapiens) (UniProt P35869); assay: qHTS assay to identify small molecule that activate the aryl hydrocarbon receptor (AhR) signaling pathway (AID 743085);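 also: HG2L7.5c1 human HepG2 liver cells with stably integrated DRE-driven firefly reporter; series mostly up to about 70 µM; nearly all actives have a fitted effect of over 15% in size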
How it was run: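 Measured in HG2L7.5c1 cells: CellTiter-Fluor signal (30 min incubation, 37C) for viability, then luciferase luminescence (30 min, room temperature). Compound contact time was 24 h at 37C, following a 5 h pre-incubation.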

Measured: Potency

Aromatase (Homo sapiens), sequence (P11511 whole entry, looked up): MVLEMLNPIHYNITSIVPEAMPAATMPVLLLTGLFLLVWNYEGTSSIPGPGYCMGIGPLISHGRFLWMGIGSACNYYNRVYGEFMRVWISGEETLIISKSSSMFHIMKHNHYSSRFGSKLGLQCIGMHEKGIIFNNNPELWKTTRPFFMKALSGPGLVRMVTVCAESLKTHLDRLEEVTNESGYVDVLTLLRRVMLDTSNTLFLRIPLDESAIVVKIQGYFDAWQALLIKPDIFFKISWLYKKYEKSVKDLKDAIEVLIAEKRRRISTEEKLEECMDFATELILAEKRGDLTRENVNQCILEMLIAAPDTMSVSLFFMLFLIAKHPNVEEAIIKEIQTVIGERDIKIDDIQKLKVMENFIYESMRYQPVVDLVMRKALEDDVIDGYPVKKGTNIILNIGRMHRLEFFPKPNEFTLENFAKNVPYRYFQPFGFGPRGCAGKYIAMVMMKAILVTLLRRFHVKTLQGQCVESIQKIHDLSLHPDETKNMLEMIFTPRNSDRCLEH
Estrogen receptor (Homo sapiens), sequence (P03372 whole entry, looked up): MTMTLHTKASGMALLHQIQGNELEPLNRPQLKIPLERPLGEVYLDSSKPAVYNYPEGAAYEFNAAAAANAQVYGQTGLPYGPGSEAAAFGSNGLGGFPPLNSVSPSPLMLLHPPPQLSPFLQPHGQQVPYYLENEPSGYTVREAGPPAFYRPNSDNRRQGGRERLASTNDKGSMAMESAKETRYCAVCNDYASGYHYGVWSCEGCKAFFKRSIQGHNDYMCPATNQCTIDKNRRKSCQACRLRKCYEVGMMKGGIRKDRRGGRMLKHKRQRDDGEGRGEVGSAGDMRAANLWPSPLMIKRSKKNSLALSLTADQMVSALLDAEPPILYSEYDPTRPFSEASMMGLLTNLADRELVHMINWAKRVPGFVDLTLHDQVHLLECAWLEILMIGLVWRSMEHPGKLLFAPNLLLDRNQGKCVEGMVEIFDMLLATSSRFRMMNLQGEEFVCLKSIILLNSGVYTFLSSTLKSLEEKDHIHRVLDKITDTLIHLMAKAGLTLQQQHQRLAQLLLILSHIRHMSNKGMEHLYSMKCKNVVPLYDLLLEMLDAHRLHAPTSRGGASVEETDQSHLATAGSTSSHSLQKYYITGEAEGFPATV
Peroxisome proliferator-activated receptor gamma (Homo sapiens), sequence (P37231 whole entry, looked up): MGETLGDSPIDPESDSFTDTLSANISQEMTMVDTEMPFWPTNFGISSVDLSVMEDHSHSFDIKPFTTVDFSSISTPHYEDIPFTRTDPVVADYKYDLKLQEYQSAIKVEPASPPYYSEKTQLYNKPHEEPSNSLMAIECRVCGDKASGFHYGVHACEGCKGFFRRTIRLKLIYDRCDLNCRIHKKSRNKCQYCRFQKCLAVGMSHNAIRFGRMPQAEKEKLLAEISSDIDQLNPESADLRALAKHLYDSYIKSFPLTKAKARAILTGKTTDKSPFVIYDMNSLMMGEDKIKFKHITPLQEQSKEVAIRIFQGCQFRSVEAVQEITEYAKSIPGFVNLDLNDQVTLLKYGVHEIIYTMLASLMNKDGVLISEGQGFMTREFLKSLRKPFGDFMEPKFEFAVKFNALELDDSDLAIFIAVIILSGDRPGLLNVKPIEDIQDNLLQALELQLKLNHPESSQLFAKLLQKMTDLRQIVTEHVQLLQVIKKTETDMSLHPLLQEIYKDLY
Aryl hydrocarbon receptor (Homo sapiens), sequence (P35869 whole entry, looked up): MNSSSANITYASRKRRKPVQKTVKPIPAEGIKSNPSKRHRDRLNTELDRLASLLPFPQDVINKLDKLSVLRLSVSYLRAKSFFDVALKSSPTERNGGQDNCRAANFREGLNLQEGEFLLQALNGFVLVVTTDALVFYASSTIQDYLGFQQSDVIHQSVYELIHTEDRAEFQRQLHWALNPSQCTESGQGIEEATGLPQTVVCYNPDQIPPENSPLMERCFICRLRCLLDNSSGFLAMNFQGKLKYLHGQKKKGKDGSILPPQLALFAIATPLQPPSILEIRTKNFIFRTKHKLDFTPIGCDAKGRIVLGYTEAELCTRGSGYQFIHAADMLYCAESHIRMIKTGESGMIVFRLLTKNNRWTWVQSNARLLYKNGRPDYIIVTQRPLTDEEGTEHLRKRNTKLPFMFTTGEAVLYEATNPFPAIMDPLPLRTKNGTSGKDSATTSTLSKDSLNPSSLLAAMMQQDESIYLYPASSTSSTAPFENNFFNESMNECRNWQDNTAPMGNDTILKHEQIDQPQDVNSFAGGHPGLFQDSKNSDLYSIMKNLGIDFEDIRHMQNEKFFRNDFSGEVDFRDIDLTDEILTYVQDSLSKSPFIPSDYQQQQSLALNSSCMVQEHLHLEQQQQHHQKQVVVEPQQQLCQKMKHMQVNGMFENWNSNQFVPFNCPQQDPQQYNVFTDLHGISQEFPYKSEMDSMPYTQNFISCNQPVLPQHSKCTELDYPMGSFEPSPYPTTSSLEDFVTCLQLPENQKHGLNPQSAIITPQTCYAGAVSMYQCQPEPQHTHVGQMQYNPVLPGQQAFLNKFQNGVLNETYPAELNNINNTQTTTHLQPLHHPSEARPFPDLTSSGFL

CCO[Si](CCC#N)(OCC)OCC
inactive: [1] | [2] | [3] | [4] | [5] | [6] | [7] | [8] | Aromatase (Homo sapiens) | [9] | [10] | [11] | [12] | [13] | [14] | [15] | [16] | [17]

COC(=O)CCCC(=O)OC
inactive: [1] | [2] | [4] | [8] | [10] | [13] | [14] | [15] | [16] | [18] | [17]

CC(C)CC(=O)CC(C)CC(C)C (stereo unspecified)
inactive: [1] | [2] | [4] | [8] | Aromatase (Homo sapiens) | [9] | [10] | [11] | [12] | [13] | [14] | [15] | [16] | [18] | [17]

CC(C)(C#N)c1cc(Cn2cncn2)cc(C(C)(C)C#N)c1
inactive: [4] | [8] | [9] | [10] | [11] | [12] | [13] | [14] | [15] | [16] | [17]

c1ccc(Oc2ccccc2)cc1
inactive: [1] | [2] | [4] | [8] | Aromatase (Homo sapiens) | [9] | [19] | [10] | [13] | [14] | [15] | [16] | [18] | [17]

C=Cc1ccc(C)cc1
inactive: [1] | [2] | [8] | Aromatase (Homo sapiens) | [9] | [19] | [10] | [11] | [12] | [13] | [14] | [15] | [16] | [18] | [17]

CC(CCl)OP(=O)(OC(C)CCl)OC(C)CCl (stereo unspecified)
inactive: [3] | [4] | [5] | [6] | [7] | [8] | Aromatase (Homo sapiens) | [9] | [19] | [10] | [11] | [12] | [13] | [14] | [15] | [16] | [18] | [17]

CCO[Si](CCCN)(OCC)OCC
inactive: [3] | [4] | [5] | [6] | [7] | [8] | Aromatase (Homo sapiens) | [9] | [10] | [11] | [12] | [13] | [14] | [15] | [16] | [17]

CN/C(=C\[N+](=O)[O-])NCCSCc1csc(CN(C)C)n1
inactive: [1] | [2] | [4] | [8] | Aromatase (Homo sapiens) | [9] | [10] | [11] | [12] | [13] | [14] | [15] | [16] | [18] | [17]

CN(C)c1ccc(Cc2ccc(N(C)C)cc2)cc1
inactive: [1] | [2] | [4] | [8] | Aromatase (Homo sapiens) | [9] | [10] | [11] | [12] | [13] | [14] | [15] | [16] | [18] | [17]

C[C@]12CCC(=O)C=C1CC[C@@H]1[C@@H]2[C@@H](O)C[C@@]2(C)[C@H]1CC[C@]2(O)C(=O)CO
inactive: [1] | [2] | [4] | [8] | Aromatase (Homo sapiens) | [9] | [10] | [11] | [12] | [13] | [14] | [15] | [16] | [17]

NCCCCCCN
inactive: [1] | [2] | [4] | [8] | Aromatase (Homo sapiens) | [9] | [10] | [11] | [12] | [13] | [14] | [15] | [16] | [17]
